Eight molecules from PubChem BioAssay (NCATS) can be followed below.

Test [1] is described as follows: AP1 Signaling Pathway (AID 357).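 Also: ME-180 reporter cells stimulated with EGF at its EC50 level; % is scaled to controls: 0 for no effect and ±100 for the full control effect.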 The note with it: ME-180 AP-1-bla reporter, EGF-induced, beta-lactamase ratio, 5 h. The procedure, abridged:
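Titration-series screen for positive or negative modulators of EC50 EGF-induced signaling in ME-180 cells carrying an AP-1-driven beta-lactamase reporter. After 5 hours at 37 degrees Celsius, CCF4 460nm/530nm emission ratio gave %Activity; AC50 values derived.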

For test [2], the target named is Cytochrome P450 1A2 (Homo sapiens) (UniProt P05177). Nature of the test: p450-cyp1a2 (AID 410; calls by dose curve; also: potency is read from the fitted curve at half-maximal effect;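 as to activity change, negative = inhibition: -100% = full effect of reference inhibitor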). The note with it: recombinant CYP1A2, luciferin-ME demethylation, luminescence; series mostly up to 57 µM. The procedure, abridged: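 Luminescent readout of luciferin formed from Luciferin-ME by human CYP1A2; data normalized against complete inhibition by 57 uM furafylline. Enzyme 20nM, substrate 100uM at Km, 100mM KPO4 buffer, 60 min reaction at room temperature.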
Sequence of Cytochrome P450 1A2 (Homo sapiens) (P05177 whole entry, looked up): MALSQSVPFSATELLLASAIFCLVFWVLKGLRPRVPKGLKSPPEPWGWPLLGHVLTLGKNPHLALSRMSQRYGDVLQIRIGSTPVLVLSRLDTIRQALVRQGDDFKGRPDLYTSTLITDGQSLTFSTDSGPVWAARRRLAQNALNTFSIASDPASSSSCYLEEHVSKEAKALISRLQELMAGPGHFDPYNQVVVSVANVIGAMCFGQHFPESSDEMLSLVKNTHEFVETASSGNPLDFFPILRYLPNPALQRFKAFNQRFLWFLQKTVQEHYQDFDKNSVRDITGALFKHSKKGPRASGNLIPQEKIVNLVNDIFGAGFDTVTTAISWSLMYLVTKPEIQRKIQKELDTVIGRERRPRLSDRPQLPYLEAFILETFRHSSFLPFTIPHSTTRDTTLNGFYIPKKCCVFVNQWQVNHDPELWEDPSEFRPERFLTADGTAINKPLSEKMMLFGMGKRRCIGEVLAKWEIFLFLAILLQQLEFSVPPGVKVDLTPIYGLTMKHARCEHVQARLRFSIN

Test [3] is described as follows: NFAT Signaling Pathway (AID 444).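 Also: carbachol stimulus at about its EC50 of 1 µM final; % is scaled to controls: 0 for no effect and ±100 for the full control effect.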 The conditions noted are these: Jurkat NFAT-bla M1, carbachol, beta-lactamase ratio, 5 h. The essentials: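 Jurkat cells carrying an NFAT-driven β-lactamase reporter and co-transfected muscarinic M1 receptor were treated with compound plus carbachol (1 uM final, an EC50 level) for 5 h at 37 °C. CCF4 loading followed for 1 h at RT; 460/530 nm ratio gave %activity.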

Test [4] in a line: Stat Signaling Pathway (AID 446).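 Also: ME-180 cervical cancer cells given 40 pM IL-6 alongside compound; SIE-controlled beta-lactamase reporter measured as 460/530 nm FRET emission ratio; % is scaled to controls: 0 for no effect and ±100 for the full control effect.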 The note with it: ME-180 SIE beta-lactamase reporter, IL-6 stimulated, 5 h. The essentials: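 Reporter line: ME-180 cervical carcinoma, SIE-beta-lactamase. Treatment: compound with 40 pM IL-6, 5 hrs, 37 C, in low-serum OPTI-MEM with 10 mM HEPES pH 7.3. Detection: 460/530 nm fluorescence.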
In test [5] the target is Mitogen-activated protein kinase 10 (Mus musculus) (UniProt Q61831). In words: JNK3 AlphaScreen Assay (AID 530).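 Also: kinase came from lysate of stimulated human HepG2 cells; signal reports phosphorylation of biotinylated GST-cJun 1-79 at Ser73 with 10 µM ATP; % is scaled to controls: 0 for no effect and ±100 for the full control effect.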 The conditions noted are these: JNK3 lysate, c-Jun phosphorylation; series mostly up to 57.1 µM. The procedure, abridged:
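Inhibitors reduce antibody binding to phosphorylated biotin-cJun, lowering AlphaScreen luminescence. Lysates from HepG2 cells pre-activated by IL-1beta plus TNF-alpha supplied JNK3; compounds were titrated.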
(Alpha assays give light when donor and acceptor beads are brought close together.)

The target in test [6] is Glucocorticoid receptor (Homo sapiens) (UniProt P04150). In words: GR-GFP Redistribution (AID 450;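 active = compounds whose dose series gives a full or clear partial fitted curve of increased nuclear translocation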; also: potency is read from the fitted curve at half-maximal effect). The conditions noted are these: U2OS GR-GFP nuclear translocation, laser cytometry, 2 h.
Sequence of Glucocorticoid receptor (Homo sapiens) (P04150 whole entry, looked up): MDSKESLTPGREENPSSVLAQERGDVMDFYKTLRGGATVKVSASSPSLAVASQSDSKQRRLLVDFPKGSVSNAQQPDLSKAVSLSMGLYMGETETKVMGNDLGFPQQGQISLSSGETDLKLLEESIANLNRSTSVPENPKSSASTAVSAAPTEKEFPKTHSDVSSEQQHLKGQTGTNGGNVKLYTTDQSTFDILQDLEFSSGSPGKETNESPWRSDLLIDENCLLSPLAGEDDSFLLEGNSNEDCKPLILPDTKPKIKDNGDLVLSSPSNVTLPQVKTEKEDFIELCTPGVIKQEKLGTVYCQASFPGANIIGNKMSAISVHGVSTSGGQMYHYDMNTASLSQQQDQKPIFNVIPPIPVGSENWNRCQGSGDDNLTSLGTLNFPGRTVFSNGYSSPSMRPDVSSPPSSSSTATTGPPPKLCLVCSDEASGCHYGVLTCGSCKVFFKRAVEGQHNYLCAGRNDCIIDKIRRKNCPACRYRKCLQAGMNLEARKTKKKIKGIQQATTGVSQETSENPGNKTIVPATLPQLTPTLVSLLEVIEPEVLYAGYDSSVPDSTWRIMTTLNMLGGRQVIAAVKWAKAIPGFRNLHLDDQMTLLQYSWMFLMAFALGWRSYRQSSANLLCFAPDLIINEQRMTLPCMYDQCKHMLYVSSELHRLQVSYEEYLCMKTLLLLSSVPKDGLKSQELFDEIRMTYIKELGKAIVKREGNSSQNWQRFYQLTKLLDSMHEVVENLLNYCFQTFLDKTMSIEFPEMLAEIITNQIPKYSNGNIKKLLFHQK
Test [7] shares this target. In words: GR-EFC Redistribution (AID 451; calls by dose curve; also: potency is read from the fitted curve at half-maximal effect). The conditions noted are these: CHO-K1 GR-EFC translocation, beta-gal luminescence, 2 h. The essentials:
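CHO-K1 cells stably expressing nuclear-localized β-gal enzyme acceptor and GR fused C-terminally to the enzyme donor fragment; ligand-driven nuclear translocation restores β-gal by complementation. Compounds titrated up to 46 uM final, 2 h at 37 °C; luminescence read.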

Test [8] is described as follows: Cell Viability - BJ (AID 421; calls by dose curve;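 also: potency is read from the fitted curve at half-maximal effect; cells exposed to compound for 40 hours at 37 °C before readout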). The note with it: BJ fibroblast viability, qHTS. The essentials:
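Cytotoxicity as drop in intracellular ATP (CellTiter-Glo, 20 min RT) after 40 hr compound exposure of BJ fibroblasts at 37 °C. Titrations scaled between DMSO and 100 uM tamoxifen, Hill-fitted for AC50.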

Test [9] in a line: Cell Viability - Jurkat (AID 426;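 active = dose-dependent loss of cell ATP signal giving a full or clear fitted curve, ranked by lower potency value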; also: potency is read from the fitted curve at half-maximal effect). The note with it: qHTS. The essentials: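 qHTS, 1536-well; Jurkat E6-1, 5000 cells/well, complete medium; cpd 40 hr, 37 °C; CellTiter-Glo 20 min RT; luminescence. AC50 by Hill fit.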
Test [10] in a line: Cell Viability - HepG2 (AID 433; calls by dose curve;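 also: potency is read from the fitted curve at half-maximal effect; potency for ATP loss meaning cytotoxicity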). The conditions noted are these: qHTS. The procedure, abridged:
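Cytotoxicity is scored as loss of intracellular ATP in HepG2 cells exposed to compounds for 40 h. Concentration-response curves, normalized to DMSO and 100 uM tamoxifen, give AC50 values.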
For orientation: qHTS replaces the single test concentration by a dilution series.

Test [11] can be described thus: Cell Viability - MRC5 (AID 434; calls by dose curve;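 also: potency is read from the fitted curve at half-maximal effect; potency reflects cytotoxicity seen as loss of intracellular ATP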). The note with it: MRC5 lung fibroblast viability, qHTS. The procedure, abridged: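 MRC5 normal human lung fibroblasts (1500/well) were treated with compounds for 40 hr at 37 °C in complete medium, and viable cells were measured as intracellular ATP by CellTiter-Glo luminescence. AC50 came from Hill fits, normalized to DMSO and 100 uM tamoxifen.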

Test [12] is described as follows: Cell Viability - SK-N-SH (AID 435; calls by dose curve;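 also: potency is read from the fitted curve at half-maximal effect; compound exposure lasted 40 h at 37 °C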). The note with it: SK-N-SH neuroblastoma cell viability qHTS. The essentials: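 Cells seeded at 1500 per well and incubated 5 hr at 37 °C. Compound added, then 40 hr at 37 °C. CellTiter-Glo added, 20 min at room temperature, luminescence read.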
Test [13] in a line: Cell Viability - N2a (AID 540; active = well fitted curve in the direction sought with a large enough effect; an effect the other way counts as inactive or inconclusive;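 also: cells exposed to compound for 40 h at 37 °C; plate controls were DMSO alone for no effect and tamoxifen control for full effect; nearly all actives have a fitted effect of over 45% in size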). The note with it: N2a mouse neuroblastoma cell viability; activity change, negative = cytotoxicity: at 92.2 µM (top of the series). The procedure, abridged: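 Luminescent ATP signal (CellTiter-Glo, 20 min at room temperature) served as the viability read-out after N2a cells were treated with compounds for 40 hours at 37 °C. Concentration-response data were fitted to the Hill equation for AC50.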

Test [14] can be described thus: Cell Viability - HUV-EC-C (AID 542; active = well fitted curve in the direction sought with a large enough effect; an effect the other way counts as inactive or inconclusive; also: % is scaled to controls: 0 for no effect and ±100 for the full control effect; nearly all actives have a fitted effect of over 35% in size). The note with it: HUV-EC-C endothelial cell viability, qHTS; series mostly up to 92.2 µM. The procedure, abridged:
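qHTS cytotoxicity: HUV-EC-C, 1000 cells/well, 5 hr settle, compound 40 hr 37 °C, CellTiter-Glo, luminescence. AC50 via Hill equation.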

A short description of test [15]: Cell Viability - H-4-II-E (AID 543; active = well fitted curve in the direction sought with a large enough effect; an effect the other way counts as inactive or inconclusive; also: % is scaled to controls: 0 for no effect and ±100 for the full control effect; nearly all actives have a fitted effect of over 35% in size). The conditions noted are these: H-4-II-E rat hepatoma viability; series mostly up to 92.2 µM. The essentials:
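Luminescent ATP signal (CellTiter-Glo) served as the viability read-out, with cytotoxicity seen as a concentration-dependent ATP drop. Cells were treated for 40 hours in complete medium. AC50 values derive from Hill-equation modelling.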

The nature of test [16]: Cell Viability - SH-SY5Y (AID 544; active = well fitted curve in the direction sought with a large enough effect; an effect the other way counts as inactive or inconclusive; also: potency is read from the fitted curve at half-maximal effect; nearly all actives have a fitted effect of over 55% in size). The conditions noted are these: SH-SY5Y neuroblastoma cell viability; series mostly up to 92.2 µM. The essentials: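 Luminescent ATP read-out (CellTiter-Glo) measures loss of viable SH-SY5Y neuroblastoma cells after 40 hr compound exposure at 37 °C. AC50 values derive from standard Hill modelling of qHTS concentration-response data.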

A short description of test [17]: Cell Viability - Renal Proximal Tubule (AID 545; active = well fitted curve in the direction sought with a large enough effect; an effect the other way counts as inactive or inconclusive;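 also: 0% = DMSO only and -100% = 100 µM tamoxifen; nearly all actives have a fitted effect of over 40% in size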). The conditions noted are these: renal proximal tubule cells viability; series mostly up to 91.7 µM. The essentials: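 Cytotoxicity is scored as a concentration-dependent drop in cellular ATP in primary rat renal proximal tubule cells exposed for 40 hr. AC50 derives from Hill modelling.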
Test [18] can be described thus: Cell Viability - Mesenchymal (AID 546; active = well fitted curve in the direction sought with a large enough effect; an effect the other way counts as inactive or inconclusive;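 also: cells exposed to compound for 40 hours before reading; 0% = DMSO only and -100% = 100 µM tamoxifen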). The conditions noted are these: mesenchymal cells viability, qHTS; series mostly up to 91.7 µM. The procedure, abridged:
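Normal human renal glomerulus-derived kidney mesenchymal cells, 1000 per well in complete medium, were treated with compounds for 40 hr at 37 °C. Viability was read as intracellular ATP by CellTiter-Glo luminescence; AC50 values came from Hill-equation fits of qHTS concentration-response data.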

SMILES strings stand for the structures. Several values for one entry are separate records, joined by “and”; a condition that tells them apart may be missing. Identical values can stand only once. Values without a mark were called inactive. Records with an inconclusive call do not appear. Activity calls are given as the source filed them. Unless noted, calls follow the shape of the dose curve; as a rule, active = well fitted curve in either direction with a large enough effect (not every such curve was filed as active); inconclusive = small, poorly fitted or top-dose-only effect, or another doubt; inactive = flat fitted curve, though single readings scatter.

Turning to `C[C@]12N[C@H](Cc3ccccc31)c1ccccc12`, the activity change, negative = inhibition in test [1] (at 38 µM (top of the series)) is -6.02% and 8.41%; in test [3] (at 38 µM (top of the series)) it was -11.3% and -3.27%. Also, the Potency result in [2] is “inactive”. The activity, negative = inhibition in test [4] (at 38 µM (top of the series)) is 16.1% and 6.66%. Also, the result in test [5] was inactive.

Take `c1ccc(CCCN2CCN(CCOC(c3ccccc3)c3ccccc3)CC2)cc1`: the activity change, negative = inhibition in test [1] (at 38 µM (top of the series)) is -23%; in test [3] (at 38 µM (top of the series)), -82.7% (active). Moreover, the activity, negative = inhibition in [4] (at 38 µM (top of the series)) was -17.9%. Further, the Potency in test [6] and in test [7] was more than 46 µM in each case. Moreover, the call in [5] was inactive.

As for `CC(=O)OCC1=C(C(=O)O)N2C(=O)[C@@H](N)[C@@H]2SC1`, the values for the activity change, negative = inhibition in test [1] (at 17.2 µM (top of the series)) and in test [3] (at 17.2 µM (top of the series)) were 2.29% and -6.12%, respectively. For the same molecule, the Potency result in [2] was “inactive”. The activity, negative = inhibition in [4] (at 17.2 µM (top of the series)) is -1.03%. Moreover, the Potency in [6] and in [7] was more than 20.6 µM throughout. The result in test [5] was inactive.

In the case of `NCCc1c[nH]c2ccccc12`, the values for the activity change, negative = inhibition in test [1] (at 38 µM (top of the series)) and in [3] (at 38 µM (top of the series)) were -5.53% and -3.55%, respectively. Moreover, the Potency in test [2] is 3.16 µM (active); in test [6] it was more than 46 µM; in [7], more than 46 µM. In [4] (at 38 µM (top of the series)), the activity, negative = inhibition was -11.1%. Also, in test [5], the call was inactive.

Take `COc1ccc(C(=O)c2c(C)n(CCN3CCOCC3)c3cc(I)ccc23)cc1`: the Potency in test [2] was 15.8 µM (active); in test [6] it was more than 46 µM; in test [7] it was more than 46 µM.

Regarding `O=C1CCCN1CC#CCN1CCCC1`, in test [1] (at 38 µM (top of the series)), the activity change, negative = inhibition was 8.1%. Further, in test [2], the Potency result is “inactive”. In addition, in [4] (at 38 µM (top of the series)), the activity, negative = inhibition is -7.65%. For the same molecule, the Potency in [6] and in test [7] was more than 46 µM each time. For the same molecule, in [5], the molecule was classed as inactive.

Take `NCCc1c[nH]c2ccc(O)cc12`: the activity change, negative = inhibition was 7.63% in test [1] (at 17.2 µM (top of the series)), 7.62% in [1] (at 38 µM (top of the series)), -8.4% in test [3] (at 17.2 µM (top of the series)) and 4.18% in test [3] (at 38 µM (top of the series)). Further, the Potency in test [2] is 7.94 µM (active) and 2 µM (active); in test [6], > 46 µM and > 20.6 µM; in test [7], > 46 µM and > 20.6 µM. Also, the activity, negative = inhibition in [4] (at 17.2 µM (top of the series)) is -0.625%; in [4] (at 38 µM (top of the series)), -13.2%. Further, the molecule was classed as inactive in test [5].

For `CCOP(=O)(NC(C)C)Oc1ccc(SC)c(C)c1` (stereo unspecified), the Potency in test [8] is more than 92 µM; in test [9], more than 92 µM; in test [10] it was more than 92 µM; in [11], more than 92 µM; in [12], more than 92 µM; in [16], 12.6 µM (active). Moreover, the molecule was called inactive in test [5]. For the same molecule, the activity change, negative = cytotoxicity in [13] was -29.1%. Besides, the Potency entry in [14], in test [15], in [17] and in test [18] was “inactive” in each case.
